# Source: PubChem BioAssay (Tox21)
# Inconclusive results are not listed. Values without a mark were called inactive. Activity calls are given as the source filed them. The call rests on the fitted dose curve; in most records, active means well fitted cell-killing curve with a large enough effect in the repeat runs; inconclusive means weak or mixed curves, or effect the other way; inactive means flat fitted curve, though single readings scatter.
# Test: cAMP Responsive Elements (CRE) small molecule agonists, cell-based qHTS assay: qHTS cell viability counter screen (AID 2060914); further: nearly all actives have a fitted effect of over 50% in size
# Details: CRE-bla HEK293T viability, CellTiter-Glo luminescence, 5 h; series mostly up to 92.4 µM; activity change, negative = cytotoxicity: at the top concentration
# How it was run: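 Luminescence read-out (CellTiter-Glo, 30 min RT) of ATP-based viability in CRE-bla HEK 293T cells, run in the same wells as the β-lactamase reporter assay after 3 h compound treatment at 37 °C.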
# On the % scale 0 is the no-effect control and ±100 the full control effect; potency means the concentration at half of the fitted maximal effect.
SMILES,"activity change, negative = cytotoxicity",Potency
Nc1nc(N)c(N)c(N)n1,-0.697%,
N#CC(C#N)=NNc1cccc(Cl)c1,-12.9%,
CN(C)CCc1c[nH]c2ccccc12,-0.143%,
CC(C)=CCN1CC[C@@]2(C)c3cc(O)ccc3C[C@@H]1[C@@H]2C,0.368%,
CCCCOCN(C(=O)CCl)c1c(CC)cccc1CC,-16.4%,
c1ccc2c(c1)CCNC2,-3.59%,
O=C(c1ccccc1)C(Cl)Cl,14.1%,
CCOCN(C(=O)CCl)c1c(C)cccc1CC,,inactive
N#CCCC#N,-6.55%,
COc1cccc2c1cc([N+](=O)[O-])c1c(C(=O)O)cc3c(c12)OCO3,13.5%,
O=[N+]([O-])c1cccc2c([N+](=O)[O-])cccc12,,61.4 µM (active)
O=S(=O)(NS(=O)(=O)C(F)(F)F)C(F)(F)F,-10.8%,
CC1Sc2c(C(=O)O)c(=O)c3cc(F)c(N4CCNCC4)cc3n21 (stereo not drawn),5.19% [at 42.5 µM],
COc1nn(C(=O)NS(=O)(=O)c2ccccc2OC(F)(F)F)c(=O)n1C,-7.83%,
O=C(Nc1ccccc1)Nc1ccnc(Cl)c1,-14.5%,
CCCCCCCCCCCCCCCl,6.12%,
NC(=S)Nc1ccccc1,8.38%,
COC12CC[C@@]3(C[C@@H]1C(C)(O)C(C)(C)C)[C@H]1Cc4ccc(O)c5c4[C@@]3(CCN1CC1CC1)[C@H]2O5 (stereo partly drawn),3.3%,
